The results in this text go back to PubChem BioAssay (EPA / NIEHS).

In general, AC50 refers to the midpoint of the concentration-response curve, whichever way the signal moves.

Activity calls are given as the source filed them. Rule for the calls: active = hit-call score of the fitted dose curve at least 0.9, where 1 is the maximum; inactive = score below 0.9.

The nature of the experiment: BSK_BT_PBMCCytotoxicity: PBMC Cytotoxicity Assessment in the BioMAP Diversity Plus: BT Assay (AID 2284225).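 Note: PBMC viability measured by Alamar Blue dye reduction fluorescence.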 The following applies: primary human B cells with PBMC. A digest of the protocol:
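PBMC (75,000/well) pretreated with compound 1 h, then activated with SEB and TSST-1 (20 ng/mL each final), incubated 90 h; Alamar Blue added 6 h, fluorescence read at 546/580 nm. Fitted relative to DMSO.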
With `CCn1c2ccccc2c2cc(N)ccc21`, the outcome was inactive. In the case of `CCCCCCCCC=O`, the outcome was inactive. Same read-out and setting: with `CC(C)c1ccc(C(C)C)cc1` the entry was “inactive”. `CC1CCC(C(C)CS)CC1S` (stereo not drawn): the result was inactive. The same measure, in the same setting: with `CC(=O)O[C@]1(C(C)=O)CC[C@H]2[C@@H]3C[C@H](C)C4=CC(=O)CC[C@]4(C)[C@H]3CC[C@@]21C` the entry was “inactive”. Same read-out and setting: as for `Cc1ccc(O)c(C(C)(C)C)c1`, the entry is “inactive”.

Take `O=C1CCCCCCCCCCCCCCO1`: the AC50 is 36.8 µM (active). In the case of `C=C[Si](OCC)(OCC)OCC`, the outcome was inactive. As for `CCCCC(CC)COC(=O)/C=C\C(=O)OCC(CC)CCCC` (stereo not drawn), the AC50 is 36.1 µM (active). For the compound `O=C=NC1CCC(CC2CCC(N=C=O)CC2)CC1` (stereo not drawn), the result was inactive. Same read-out and setting: as for `CCCCCCCCCCCCCCCCCC(=O)OCC(CC)CCCC` (stereo not drawn), the entry is “inactive”. Turning to `BrC1CCC(Br)C(Br)CCC(Br)C(Br)CCC1Br` (stereo not drawn), the AC50 is 32.4 µM (active). `CNC[C@H](O)c1cccc(O)c1`: the outcome was inactive. In the case of `N#Cc1ccc(CC(=NNC(=O)Nc2ccc(OC(F)(F)F)cc2)c2cccc(C(F)(F)F)c2)cc1`, the result was inactive. The same measure, in the same setting: with `CC(=O)Nc1ccccc1O` the entry was “inactive”; with `O=C(O)C[C@H](O)C[C@H](O)/C=C/c1c(C2CC2)nc2ccccc2c1-c1ccc(F)cc1`, “inactive”. The same measure, in the same setting: with `O=C(O)c1cn(C2CC2)c2cc(N3CCNCC3)c(F)cc2c1=O` the entry was “inactive”; with `CCCCC(CC)COCCC#N` (stereo not drawn), “inactive”; with `O=P(c1ccccc1)(c1ccccc1)c1ccccc1`, “inactive”. Same read-out and setting: as for `O=[N+]([O-])c1cc(C(F)(F)F)ccc1Cl`, the entry is “inactive”; as for `C=C(C)C(=O)O[C@H]1C[C@@H]2CC[C@@]1(C)C2(C)C`, “inactive”; as for `O=C1OC2(c3cc(Br)c(O)c(Br)c3Oc3c2cc(Br)c(O)c3Br)c2c(Cl)c(Cl)c(Cl)c(Cl)c21`, “inactive”. Consider `CC(C)(COC(=O)c1ccccc1)COC(=O)c1ccccc1`, for which the outcome was inactive. Same read-out and setting: as for `c1ccc2sc(SN(C3CCCCC3)C3CCCCC3)nc2c1`, the entry is “inactive”; as for `C#C[C@]1(O)CC[C@H]2[C@@H]3CCC4=Cc5oncc5C[C@]4(C)[C@H]3CC[C@@]21C`, “inactive”. With `CCCCC/C=C/C=C/C=O`, the AC50 is 20 µM (active). As to `CC(C)Oc1ccccc1O`, the result was inactive. Same read-out and setting: with `CN(CCOc1ccc(CC2SC(=O)NC2=O)cc1)c1ccccn1` (stereo not drawn) the entry was “inactive”; with `CCCCCCCCCC=O`, “inactive”. On the same count and under the same terms, with `CCc1c(C)cc(N)c(CC)c1N` the entry was “inactive”; with `COC(=O)c1ccc(C)cc1`, “inactive”; with `Nc1cc([N+](=O)[O-])ccc1Cl`, “inactive”. For `Cc1ccc2n[nH]nc2c1`, the result was inactive.

As for `Cc1ccc(Nc2ccc(O)c3c2C(=O)c2ccccc2C3=O)cc1`, the result was inactive. Turning to `O=C(O)c1cn(-c2ccc(F)cc2)c2cc(N3CCNCC3)c(F)cc2c1=O`, the result was inactive. On the same count and under the same terms, as for `c1ccc2c(c1)c1cccc3ccc4cccc2c4c31`, the entry is “inactive”. As to `CC1COc2ccccc2N1C(=O)C(Cl)Cl` (stereo not drawn), the AC50 is 12.4 µM (active). In the case of `CC(=O)/C=C/C1=C(C)CCCC1(C)C`, the result was inactive.
